The results in this text go back to PubChem BioAssay (NCI).

Among the test systems are T-47D breast; BT-549 breast; MDA-MB-435 melanoma; SW-620 colon; MCF7 breast; HCT-116 colon; HCC-2998 colon; KM12 colon.
Holding throughout (test): NCI-60 one-dose screen, 48 h (100 = growth as untreated, 0 = no growth, -100 = all killed)
What all share (conditions): 10 µM unless noted

Structures are written as SMILES. The panel holds about 83,000 compounds, 20% with a hit somewhere; the sample as a whole holds those more often.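 Cells were grown in 96-well plates and exposed to the test compound at a single concentration for 48 hours; results are reported as percent growth, with values below 10 considered active.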 Values without a mark were called inactive. Calls of active or inactive are those of the source.

As to `O=C1c2cc3c(cc2-c2c1c1ccc(F)cc1c(=O)n2CCCNCCO)OCO3`, the growth in the experiment on T-47D breast is -17.7% (active); with BT-549 breast, -20% (active); with MDA-MB-435 melanoma, -71.5% (active); in the experiment on SW-620 colon, -41.5% (active); in the experiment with MCF7 breast it was -65.5% (active); in the experiment with HCT-116 colon it was -43.1% (active). Besides, the growth in the experiment on HCC-2998 colon was -65.7% (active); in the experiment on KM12 colon it was -29.9% (active).

For `Cc1nc2c3c(-c4ccccc4)c(-c4ccccc4)oc3ncn2n1`, the growth with T-47D breast is 70%; in the experiment with BT-549 breast, 101%; in the experiment on MDA-MB-435 melanoma it was 100%; in the experiment on SW-620 colon, 96.9%; in the experiment on MCF7 breast, 101%; in the experiment on HCT-116 colon, 88.5%. The growth in the experiment on HCC-2998 colon is 96.2%; with KM12 colon it was 99.3%.

Regarding `COc1ccc(SC2c3cc(OC)c(OC)cc3Oc3nc(N)c(C#N)c(N)c32)cc1` (centres undefined), the growth in the experiment with T-47D breast is -41.9% (active); with BT-549 breast, -79.1% (active); in the experiment with MDA-MB-435 melanoma, -84.4% (active); in the experiment on SW-620 colon, -64.5% (active); in the experiment on MCF7 breast it was -58.9% (active); in the experiment with HCT-116 colon, -88.6% (active). In addition, the results for the growth in the experiment on HCC-2998 colon and in the experiment with KM12 colon were -84.3% (active) and -79% (active), respectively.

Consider `CCOc1cc2ncc(C#N)c(Nc3ccc(OCc4cccc(F)c4)c(Cl)c3)c2cc1NC(=O)CC1CCSS1` (centres undefined), for which the growth is -0.0513% (active) in the experiment with T-47D breast; 44.6% in the experiment on BT-549 breast; -26.4% (active) with MDA-MB-435 melanoma; 90.4% in the experiment with SW-620 colon; 2.9% (active) with MCF7 breast; -24.7% (active) in the experiment on HCT-116 colon. Besides, the values for the growth in the experiment with HCC-2998 colon and with KM12 colon were -25.1% (active) and -67.6% (active), respectively.

On to `O=C1c2cc3c(cc2-c2c1c1ccc(F)cc1c(=O)n2C[C@H](O)[C@@H](O)[C@H](O)CO)OCO3`, for which the growth with T-47D breast was -4.06% (active); in the experiment with BT-549 breast, -21.3% (active); in the experiment on MDA-MB-435 melanoma, -76.2% (active); in the experiment with SW-620 colon, 7.68% (active); in the experiment on MCF7 breast it was 4.18% (active); in the experiment with HCT-116 colon it was 9.8% (active). The growth was -8.31% (active) with HCC-2998 colon and 7.39% (active) in the experiment on KM12 colon.

As for `Nc1ccn(-c2ccc(Br)cc2)c(=O)n1`, the growth with T-47D breast was 202%; in the experiment with BT-549 breast, 105%; in the experiment with MDA-MB-435 melanoma, 96.6%; in the experiment with SW-620 colon, 98.8%; in the experiment with MCF7 breast it was 108%; in the experiment on HCT-116 colon, 102%. The growth is 29.7% with HCC-2998 colon and 121% in the experiment with KM12 colon.

With `COc1ccc(CCNc2nc3c(c(=O)n(Cc4ccc(Br)cc4)c(=O)n3C)n2C)cc1OC`, the growth in the experiment on T-47D breast is 66.2%; in the experiment on BT-549 breast it was 86.5%; with MDA-MB-435 melanoma, 99.2%; with SW-620 colon, 99.5%; in the experiment on MCF7 breast, 94.4%; in the experiment on HCT-116 colon, 90.5%. Further, the values for the growth in the experiment on HCC-2998 colon and in the experiment on KM12 colon were 101% and 100%, respectively.

As to `CC(=O)Nc1ccc(-n2c(O)c(/C=N/NC(=O)Cc3ccccc3Nc3c(Cl)cccc3Cl)sc2=S)cc1`, the growth in the experiment on T-47D breast was 80.6%; in the experiment with BT-549 breast, 104%; in the experiment on MDA-MB-435 melanoma, 109%; in the experiment with SW-620 colon, 96.5%; with MCF7 breast it was 92.3%; in the experiment on HCT-116 colon, 95.3%. For the same compound, the growth in the experiment on HCC-2998 colon is 106%; in the experiment on KM12 colon it was 105%.

`COC(=O)[C@@H]1CCCN1C(=O)[C@@H]1CCCN1C(=O)[C@H](Cc1ccccc1)NC(=S)Nc1cc(C(F)(F)F)cc(C(F)(F)F)c1`: the growth in the experiment on T-47D breast is 92.3%; with BT-549 breast, 81.1%; in the experiment on MDA-MB-435 melanoma, 86.5%; with SW-620 colon it was 93%; in the experiment with MCF7 breast, 67.1%; with HCT-116 colon, 69%. The growth was 93.3% in the experiment on HCC-2998 colon and 45.1% in the experiment on KM12 colon.

With `COc1ccc(/C=C/c2nc3ccccc3nc2/C=C/c2ccc(OC)cc2)cc1`, the growth was 78.1% in the experiment on T-47D breast; 104% in the experiment with BT-549 breast; 88.4% with MDA-MB-435 melanoma; 92.6% with SW-620 colon; 80.9% with MCF7 breast; 89% in the experiment on HCT-116 colon. Besides, the growth was 104% with HCC-2998 colon and 99.6% in the experiment with KM12 colon.

As for `O=CNc1ccc2c(c1)Cc1cccc(NC=O)c1-2`, the growth is 96.8% in the experiment with T-47D breast; 94.1% in the experiment on BT-549 breast; 100% in the experiment with MDA-MB-435 melanoma; 98.2% in the experiment with SW-620 colon; 86.1% in the experiment on MCF7 breast; 95.2% with HCT-116 colon. Further, the growth is 97.4% with HCC-2998 colon and 67.8% in the experiment with KM12 colon.

Consider `CC/C=C\C[C@H](O)C/C=C1/C(=O)C=C[C@@]1(C)C/C=C\CCCC(=O)OC`, for which the growth with T-47D breast was 98.2%; in the experiment with BT-549 breast, 104%; in the experiment with MDA-MB-435 melanoma, 106%; in the experiment on SW-620 colon, 114%; with MCF7 breast, 92.8%; with HCT-116 colon, 94%. Moreover, in the experiment on KM12 colon, the growth is 102%.

Regarding `O=C(N/N=C/c1c[nH]c2ccccc12)c1cc(-c2ccccc2)on1`, the growth in the experiment with T-47D breast is 77.2%; with BT-549 breast, 90.3%; in the experiment with MDA-MB-435 melanoma, 94.8%; with SW-620 colon, 102%; in the experiment on MCF7 breast, 79.1%; with HCT-116 colon it was 90.6%. The growth in the experiment with HCC-2998 colon is 92.9%; in the experiment with KM12 colon, 92.3%.

`CNc1ccc(-c2cc(=O)oc3ccc(Cl)cc23)cc1`: the growth in the experiment on T-47D breast is 66.8%; in the experiment on BT-549 breast, 21.8%; in the experiment with MDA-MB-435 melanoma, -11.5% (active); in the experiment with SW-620 colon, 23.3%; with MCF7 breast it was 18.3%; in the experiment with HCT-116 colon, 10%. The values for the growth in the experiment on HCC-2998 colon and in the experiment on KM12 colon were 31.6% and 15%, respectively.

Turning to `COc1cc2c(cc1-c1c(C)noc1C)ncc1nc(C3CCOCC3)n([C@@H](C)COC(F)F)c12`, the growth was 38.1% with T-47D breast; 64.1% with BT-549 breast; 39.7% with MDA-MB-435 melanoma; 63.4% in the experiment on SW-620 colon; 18.4% in the experiment with MCF7 breast; 30.5% in the experiment with HCT-116 colon. Also, the values for the growth in the experiment with HCC-2998 colon and with KM12 colon were 43.3% and 48.8%, respectively.
